In PubChem BioAssay AID1159580 (chemical genetic matrix, 2015):
The whole screen tested about 5,500 compounds, of which about 2,000 (36%) were called active. Roughly 18% stayed inconclusive and do not appear here. Rule as the data show it: active = normalized growth mostly below about 0.91 (no sharp cut-off); inconclusive = no clear call, values can overlap the other calls; inactive = mostly above about 0.92. Some of the results follow.

Test: chemical genetic growth profiling, strain panel (AID 1159580);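 also: tested at 20 µM; growth read once vehicle control cultures reached saturation at 30 °C; 1 = growth at the plate median or of vehicle wells; lower values mean less growth of the strain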
Conditions: S. cerevisiae deletion strains, growth OD
[1] = locus YHR030C, strain SLT2, hits give low values
[2] = locus YHR079C, strain IRE1, hits give low values
[3] = locus YJL095W, strain BCK1, hits give low values
[4] = locus YJR066W, strain TOR1, hits give low values
[5] = locus YLR113W, strain HOG1, hits give low values
[6] = locus YNL183C, strain NPR1, hits give low values
[7] = locus YOR231W, strain MKK1, hits give low values
[8] = locus YPL256C, strain CLN2, hits give low values

Measured: normalized growth

O=S(=O)([O][Al])OC[C@H]1O[C@@](COS(=O)(=O)[O][Al])(O[C@H]2O[C@H](COS(=O)(=O)[O][Al])[C@@H](OS(=O)(=O)[O][Al])[C@H](OS(=O)(=O)[O][Al])[C@H]2OS(=O)(=O)[O][Al])[C@@H](OS(=O)(=O)[O][Al])[C@@H]1OS(=O)(=O)[O][Al]
inactive: [1] 0.977 | [2] 0.981 | [3] 0.986 | [4] 0.958 | [5] 0.984 | [6] 0.924 | [7] 0.98 | [8] 0.985

Nc1cc(C(Cl)=C(Cl)Cl)c(S(N)(=O)=O)cc1S(N)(=O)=O
inactive: locus YAL021C, strain ccr4, hits give low values 0.98 | locus YAL026C, strain drs2, hits give low values 1 | locus YAL030W, strain snc1, hits give low values 1.02 | locus YBL061C, strain skt5, hits give low values 1.01 | locus YBR009C, strain hhf1, hits give low values 0.992 | locus YBR023C, strain chs3, hits give low values 0.999 | locus YBR171W, strain sec66, hits give low values 1.02 | locus YBR231C, strain swc5, hits give low values 1.04 | locus YBR279W, strain paf1, hits give low values 1.01 | locus YCL011C, strain gbp2, hits give low values 0.976 | locus YCL016C, strain dcc1, hits give low values 0.978 | locus YCL061C, strain MRC1, hits give low values 1.04 | locus YCL069W, strain vba3, hits give low values 1.01 | locus YCR088W, strain abp1, hits give low values 1.01 | locus YDL005C, strain med2, hits give low values 1.01 | locus YDL040C, strain nat1, hits give low values 1.01 | locus YDR001C, strain nth1, hits give low values 1.02 | locus YDR069C, strain doa4, hits give low values 1.05 | locus YDR137W, strain rgp1, hits give low values 0.998 | locus YDR159W, strain sac3, hits give low values 0.957 | locus YDR195W, strain ref2 0.998 | locus YDR297W, strain sur2, hits give low values 1.01 | locus YDR334W, strain swr1, hits give low values 1.01 | locus YDR335W, strain msn5, hits give low values 1.01 | locus YDR392W, strain spt3, hits give low values 0.978 | locus YEL003W, strain gim4, hits give low values 1.05 | locus YEL037C, strain rad23, hits give low values 1 | locus YEL061C, strain CIN8 (second series), hits give low values 1 | locus YER015W, strain faa2, hits give low values 1.02 | locus YER016W, strain bim1, hits give low values 1 | locus YER111C, strain swi4, hits give low values 1.01 | locus YER155C, strain BEM2 (second series), hits give low values 1.07 | locus YFR010W, strain ubp6, hits give low values 1.02 | locus YGL167C, strain pmr1, hits give low values 1.02 | locus YGL173C, strain kem1, hits give low values 1.04 | locus YGL227W, strain vid30, hits give low values 1 | locus YGL240W, strain doc1, hits give low values 1.04 | locus YGL253W, strain hxk2, hits give low values 1.01 | locus YHR013C, strain ard1, hits give low values 1.03 | locus YHR027C, strain rpn1, hits give low values 1.02 | [1] 0.977 | [2] 0.967 | locus YHR142W, strain chs7, hits give low values 1.02 | locus YJL092W, strain hpr5, hits give low values 1.02 | locus YJL095W, strain BCK1 (second series), hits give low values 0.997 | [3] 1.01 | locus YJL115W, strain asf1, hits give low values 1 | locus YJL129C, strain trk1, hits give low values 1.02 | locus YJL154C, strain vps35, hits give low values 0.999 | locus YJL164C, strain tpk1, hits give low values 0.995 | locus YJL166W, strain qcr8, hits give low values 1.06 | [4] 0.95 | locus YKL160W, strain elf1, hits give low values 1.02 | locus YKR026C, strain gcn3, hits give low values 1.01 | locus YKR091W, strain srl3, hits give low values 0.992 | locus YLL001W, strain dnm1, hits give low values 1.04 | locus YLL026W, hits give low values 1.02 | locus YLL041C, strain sdh2, hits give low values 1.01 | locus YLR027C, strain aat2, hits give low values 1.02 | [5] 1 | locus YLR221C, strain rsa3, hits give low values 0.981 | locus YLR258W, strain gsy2, hits give low values 0.991 | locus YLR262C, strain YPT6 (second series), hits give low values 1.06 | locus YLR320W, strain mms22, hits give low values 0.993 | locus YLR342W, strain FKS1, hits give low values 1.04 | locus YLR357W, strain rsc2, hits give low values 1.04 | locus YLR370C, strain arc18, hits give low values 1 | locus YLR384C, strain iki3, hits give low values 1.01 | locus YML120C, strain ndi1, hits give low values 1.03 | locus YMR058W, strain fet3, hits give low values 1.02 | locus YMR125W, strain sto1, hits give low values 0.972 | locus YMR129W, hits give low values 0.998 | locus YMR205C, strain PFK2, hits give low values 1.03 | locus YMR231W, strain pep5, hits give low values 1.01 | locus YNL071W, strain lat1, hits give low values 0.991 | [6] 0.962 | locus YNL209W, strain ssb2, hits give low values 0.994 | locus YNL248C, strain rpa49, hits give low values 0.995 | locus YNL322C, strain KRE1 (second series), hits give low values 1.01 | locus YNR049C, strain mso1, hits give low values 1 | locus YOR001W, strain rrp6, hits give low values 1.02 | locus YOR070C, strain gyp1, hits give low values 1 | locus YOR080W, strain dia2, hits give low values 1.02 | locus YOR083W, strain WHI5, hits give low values 1.01 | locus YOR106W, strain vam3, hits give low values 1.04 | [7] 0.986 | locus YOR265W, strain rbl2, hits give low values 1.01 | locus YOR270C, strain vph1, hits give low values 1.05 | locus YOR290C, strain snf2, hits give low values 0.964 | locus YPL051W, strain arl3, hits give low values 1.04 | locus YPL078C, strain atp4, hits give low values 1.06 | locus YPL106C, strain sse1, hits give low values 0.997 | locus YPL240C, strain hsp82, hits give low values 1 | [8] 0.964
